# AmpC no deterg: qHTS Inhibitors of AmpC Beta-Lactamase (assay without detergent); P00811; Potency, µM (doses to about 57.1 µM), for the others: at the highest dose activity change, negative = inhibition, usual class: inhibitors; AmpC nitrocefin hydrolysis, absorbance 480 nm, 0.0001% Triton; AID 485341, 2010; 0.52% of 330,000 active;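 further: plate controls were no compound for no effect and no enzyme for full effect; nearly all actives have a fitted effect of over 20% in size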
# Target sequence (P00811 whole entry, looked up): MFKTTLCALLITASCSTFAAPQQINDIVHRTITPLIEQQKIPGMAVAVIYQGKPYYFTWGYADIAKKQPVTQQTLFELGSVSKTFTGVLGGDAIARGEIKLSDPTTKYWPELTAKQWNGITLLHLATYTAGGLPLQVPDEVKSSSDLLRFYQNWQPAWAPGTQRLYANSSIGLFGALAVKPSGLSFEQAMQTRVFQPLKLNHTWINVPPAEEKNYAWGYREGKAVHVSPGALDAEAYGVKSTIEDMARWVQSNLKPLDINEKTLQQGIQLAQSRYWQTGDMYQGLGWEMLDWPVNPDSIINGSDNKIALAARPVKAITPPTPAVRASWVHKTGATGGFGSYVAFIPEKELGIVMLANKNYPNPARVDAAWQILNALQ
#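 AmpC (5.3 nM in the dispensed reagent) in 20 mM phosphate pH 7.0 with 0.01% (detergent screen) or 0.0001% Triton X-100 was preincubated with compounds for 15 min at room temperature. Nitrocefin was then added from an 800 uM solution, and hydrolysis was followed at 480 nm.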
# AmpC inh detg: qHTS Inhibitors of AmpC Beta-Lactamase (assay with detergent) | P00811 | AmpC hydrolysis of nitrocefin, absorbance 480 nm, 0.01% Triton | Potency, µM (series often up to 114 µM), for the others: top-dose activity change, negative = inhibition, hits mostly inhibitors | 0.041% of 370,000 active | AID 485294, 2010;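 further: 0% = no-compound wells and -100% = no-enzyme wells; nearly all actives have a fitted effect of over 25% in size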
#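 20 mM phosphate pH 7.0 + 0.01% (detergent screen) or 0.0001% Triton X-100; 5.3 nM AmpC reagent; cpd preinc 15 min RT; nitrocefin (800 uM stock) to start; A480 q20 s × 4 min; Activity was normalised to no-enzyme and no-compound control wells.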
# Sm TGR block: qHTS Assay for the Inhibitors of Schistosoma Mansoni Peroxiredoxins; Potency, µM (doses to about 114 µM), for the others: at the top dose activity change, negative = inhibition, actives largely listed as inhibitors; Schistosoma mansoni thioredoxin glutathione reductase (TGR), Q962Y6; purified TGR, DTNB reduction, TNB absorbance 405 nm; 3% of 360,000 active; further: nearly all actives have a fitted effect of over 60% in size
#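 TGR 20 nM + NADPH 100 uM (dispensed conc.), cpd preinc 15 min RT; start with NADPH (500 uM addition) then DTNB (15 mM addition). Kinetic TNB absorbance, 405 nm filter. Four-parameter Hill fit across titration.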
# Active calls of the source: *; u = inconclusive; x = no result shown; [ ] = dose if it differs, or a comment. This is a sample that favours compounds with a hit; in the whole collection about 3.3% have one here. The call rests on the fitted dose curve; in most records, active means well fitted curve in the direction sought with a large enough effect; inconclusive means small, poorly fitted or top-dose-only effect, or another doubt; inactive means no such curve, though single readings can be large; an effect the other way counts as inactive or inconclusive. Unless noted, on the % scale 0 is the no-effect control and ±100 the full control effect; potency means the concentration at half of the fitted maximal effect.
SMILES,AmpC no deterg,AmpC inh detg,Sm TGR block
COc1ccccc1CNC(=O)C(CC(C)C)N1Cc2ccccc2C1=O (configuration not stated),x,0%,-5%
CCc1ccc(CNC(=O)CCn2c(=O)c3cccn3c3ccc(F)cc32)cc1,x,6%,1%
CCc1ccc(CNC(=O)C(CC)n2ccc3cc(S(=O)(=O)N4CCCCC4)ccc32)cc1 (configuration not stated),x,8%,-1%
O=c1cc(CSc2ccc(Cl)cc2)[nH]c2[nH]n(-c3ccccc3)c(=O)c12,-52%,3%,45µM*
CC1CCc2onc(C(=O)N3CCN(c4ccc(F)cc4)CC3)c2C1 (configuration not stated),x,4%,0%
Cc1nc([N+](=O)[O-])c(Br)n1Cc1ccc(Cl)c(Cl)c1,-5%,1%,9%
Cc1ccc(C2C=C(c3ccc4c(c3)OCO4)Nc3ncnn32)cc1 (configuration not stated),-41%,-11%,u
Cc1ccc(C)c(Nc2ncnc3onc(C)c23)c1,x,12%,-1%
CCOC(=O)N1CCN(C(=O)Cn2c(=O)sc3ccccc32)CC1,-7%,-3%,11%
CC(C)c1ccc(N2CCN(C(=O)c3ccccc3NC(=O)/C=C\C(=O)O)CC2)cc1,6%,-3%,40µM*
O/N=C\c1ccc2noc(-c3ccc(Cl)cc3)c2c1,-11%,2%,0%
COc1ccc(S(=O)(=O)n2nc(OC(=O)c3ccncc3)cc2N)cc1,-17%,-3%,5µM*
Cc1ccc(C(=O)N/C(=C/c2ccco2)C(=O)Nc2cccc(C)c2)cc1,-52%,-10%,u
CCc1ccc(NC(=O)CSc2nc3n[nH]c(C)c3c(=N)n2-c2ccc(C)cc2)cc1,x,6%,14%
COc1cccc(CNC(=O)C(=O)Nc2ccc3nc4n(c(=O)c3c2)CCCCC4)c1,x,15%,7%
Cc1ccc(S(=O)(=O)c2nc(S(C)(=O)=O)sc2N2CCC(C)CC2)cc1,49%,0%,1.8µM*
Cc1cc(Nc2ccc(C)c(Cl)c2)n2nc(Cc3ccccc3)nc2n1,x,16%,2%
Cc1ccccc1OCCCC(=O)Nc1nccs1,-26%,-8%,8%
CCOc1ccc(N2C(=O)C3C(c4ccccc4F)NN(C(=O)c4ccc(C)cc4)C3C2=O)cc1 (configuration not stated),0%,4%,50µM*
CCOC(=O)c1sc(NCc2ccco2)c(-c2nc3ccccc3s2)c1N,11µM*,u,12%[11.4 µM]
COC(=O)[C@@H]1Cc2c([nH]c3ccccc23)C(C)(C)N1C(=O)CCl,-4%,-5%,32µM*
CC(C)(C)c1cc(C(=S)N2CCN(CCO)CC2)cc(C(C)(C)C)c1O,138%,-9%,0%
CCOC(=O)C1CCN(C(=O)Cc2ccc(C)cc2)CC1,-13%,u,-26%
CCC1c2ccc(C)n2CCN1C(=O)Nc1ccc(F)cc1 (configuration not stated),-6%,u,10µM*
O=C1CCCN1CCC1CCN(C2CC(=O)N(c3ccc(Cl)cc3)C2=O)CC1 (configuration not stated),x,-1%,18µM*
SMILES,AmpC no deterg,AmpC inh detg,Sm TGR block
Cc1ccc(C)c(OCCn2cc(C(=O)c3cccs3)c3ccccc32)c1,x,26%,16%
CC1CC(C)CN(C(=O)C(Cc2ccccc2)n2cccc2)C1 (configuration not stated),6%,6%,0%
S=C(NCc1ccccc1)Nc1cccc2cnccc12,-19%,-9%,u
CC(/C=N/NC(=O)c1cc(-c2ccc(C)o2)[nH]n1)=C\c1ccccc1,-42%,-7%,-35%
O=C(CSc1nc(-c2ccccc2)cc(C(F)(F)F)n1)NCc1ccco1,-12%,-6%,22%
COc1ccc(NC(=S)Nc2cccnc2)c(OC)c1,-30%,-10%,u
CC1CCc2c(sc3nnn(CC(=O)Nc4ccccc4Cl)c(=O)c23)C1 (configuration not stated),x,25%,9%
COc1ccc(C(=O)Nc2ccc3c(c2)OCCO3)cc1,-23%,-4%,-2%
COc1cccc(NC(=S)NCc2cccnc2)c1,-14%,-10%,45µM*
COc1ccc(N2C(=O)C(CC(=O)Nc3ccc(Cl)cc3)N(Cc3ccc4c(c3)OCO4)C2=O)cc1 (configuration not stated),x,-4%,1%
O=C(CSc1ccc(-c2ccccn2)nn1)Nc1ccc(F)cc1F,10%,-6%,0%
COc1ccc(CNC(=O)c2oc3c(c2C)-c2nn(Cc4ccc(Cl)cc4)cc2CC3)cc1,x,23%,5%
COc1cccc(NC(=O)c2ccc(-c3ccc([N+](=O)[O-])cc3)o2)c1,18µM*,-6%,25µM*
O=C1C2C3C=CC(CC3)C2C(=O)N1c1ccccc1[N+](=O)[O-] (configuration not stated),-18%,-5%,18µM*
COc1cc(N2C(=O)C=CC2=O)c(OC)cc1Cl,-17%,-9%,0.71µM*
Cc1ccccc1N(CC(=O)N/N=C/c1cc(Br)c(C)o1)S(C)(=O)=O,-35%,-1%,79µM*
Cc1cccc(C(=O)N2CCc3cc(CNC(=O)c4ccc(Br)o4)ccc32)c1,x,11%,3%
CCOC(=O)C1(Cc2ccccc2C)CCCN(Cc2cc(OC)c(O)c(OC)c2)C1 (configuration not stated),61%,7%,4.5µM*
C#CCn1c(S(=O)(=O)Cc2ccc(C)cc2)nc(-c2ccccc2)c1-c1ccccc1,-30%,-9%,6%
CCOc1ccc(OC(=O)c2cn(-c3ccc(C)cc3)c(=O)c3ccccc23)cc1,x,5%,u
O=c1oc2ccc(F)cc2cc1-c1nc(-c2cccs2)no1,x,-1%,9%
Nc1c(C(=O)c2ccc(Cl)cc2)sc2nsc(SCCN3CCOCC3)c12,-7%,-5%,-18%
O=C(O)CCc1ccc(-c2ccc(Br)cc2)n1NC(=O)c1ccc([N+](=O)[O-])cc1,-29%,5%,45µM*
O=C(NCc1ccc(F)cc1)C1CCN(S(=O)(=O)c2ccc3c(c2)CCCN3C(=O)C2CCC2)CC1,x,-4%,4%
Cc1ccc(S(=O)(=O)N2CCOCCOCCOCCOCCOCC2)cc1,17%,6%,7%
SMILES,AmpC no deterg,AmpC inh detg,Sm TGR block
COc1ccc(CNC(=O)CS(=O)(=O)Cc2nc(-c3cccc(OC)c3)oc2C)cc1,49%,4%,-33%
COc1ccc(C(=O)NCc2ccc3c(c2)CCN3C(=O)c2ccc(C)cc2)cc1,x,10%,4%
O=C(O[C@@H]1OC2COC(=O)c3cc(O)c(O)c(O)c3-c3c(cc(O)c(O)c3O)C(=O)O[C@@H]([C@H]1O)[C@@H]2O)c1cc(O)c(O)c(O)c1,-11%,-3%,28µM*
O=C(CSc1nccn1Cc1ccccc1)Nc1ccc2c(c1)OCO2,x,1%,4%
O=C(N/N=C1/CCSC1)c1cc(Br)ccc1O,-58%,-4%,x
Fc1ccccc1N1CCN(c2c3c(nc4nncn24)CCC3)CC1,x,17%,0%
O=C(CNC(=O)c1ccccc1Cl)N/N=C/C=C/c1ccccc1,-19%,-16%,-4%
CCCS(=O)(=O)c1nc(S(=O)(=O)c2ccc(C)cc2)c(NCc2ccccc2Cl)s1,x,-3%,-24%
O=C1Nc2cc(S(=O)(=O)N3CCCC3)ccc2N2CCCC12 (configuration not stated),13%,4%,13µM*
CC(C)OC(=O)c1c(N)n(Cc2ccco2)c2nc3ccccc3nc12,-16%,-12%,6%

# Source: PubChem
